# Measurements: PubChem BioAssay AID1947 (The Scripps Research Institute Molecular Screening Center, 2009)
# Screen size: about 300,000 compounds; about 990 (0.33%) were called active. The full list was thinned out, with actives kept by preference. Values without a mark were called inactive.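 Rule for the calls: active = inhibition above the screen mean inhibition plus 3 SD, computed separately per campaign (cut at about 18% in these data); inactive = the rest.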
# Test system: Fam108B (ABHD17B) serine hydrolase [Mus musculus]
# Assay: mouse Fam108B serine hydrolase inhibitors, primary screen, counter-screen for RBBP9 inhibitor project, biochemical, fluorescence polarization (AID 1947);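 note: inhibitors lower polarization as less probe binds the enzyme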
# Conditions: recombinant Fam108B, FP-Rh probe fluorescence polarization; at 9.51 µM; hits give high values
row,Structure (SMILES),inhibition
1,CC(C)(C)NC(=O)NC(=O)COC(=O)Cc1ccc(Cl)cc1Cl,-3.17%
2,C=CCCC(=O)Nc1nc(C)c(-c2csc(Nc3ccc(Cl)cc3)n2)s1,-6.01%
3,COC(=O)CN1C(=O)[C@H]2[C@@H](/C=C/c3ccccc3)N3C(=O)CN(CC4CC4)C(=O)[C@@]3(Cc3ccccc3)[C@H]2C1=O,-4.39%
4,Cc1cccc2cc3c(N)c(C(=O)N4CCCc5ccccc54)sc3nc12,18.9% (active)
5,O=[N+]([O-])c1cc(Cl)cc(/C=N/NC(=S)Nc2cc(S(=O)(=O)N3CCOCC3)ccc2Cl)c1O,49.6% (active)
6,CCN(CC(=O)Nc1ccc2c(c1)OCO2)S(=O)(=O)c1ccccc1,3.09%
7,O=Cc1c(NCCCN2CCCC2=O)c2ccccc2[nH]c1=O,0.62%
8,COCCNC(=O)Nc1ccc2nc(-c3ccco3)c(-c3ccco3)nc2c1,63.8% (active)
9,Cc1ccc(NS(=O)(=O)c2ccc(C)c(NC(=O)COc3ccc4ccccc4c3)c2)c(C)c1,-29.8%
10,O=C(C/C(=N\NC(=O)c1ccccc1Br)C(F)(F)F)c1cccs1,1.64%
11,O=[N+]([O-])c1ccc(N/N=C/c2ccccc2)cc1,5.14%
12,CC(=O)Nc1ccc(NC(=O)CSc2ncnc3c2cnn3Cc2ccccc2)cc1,1.73%
13,COc1c(F)c(F)c(-c2csc(N)n2)c(F)c1F,2.83%
14,CC(=O)Nc1ccc(NC(=O)CC2CCCC2)cc1,3.46%
15,CSCCC1NC2(C(=O)Nc3ccc(Cl)cc32)[C@@H]2C(=O)N(C3CCCC3)C(=O)[C@H]12 (stereo partly specified),-1.72%
16,COc1ccc2oc(=O)c(C(=O)NCc3ccccn3)cc2c1,1.13%
17,Cc1[nH]n(C(N)=S)c(=O)c1N=Nc1ccc(Cl)cc1Cl,20.8% (active)
18,CCc1ccc2ncc(C(=O)c3ccccc3)c(N3CCOCC3)c2c1,0.71%
19,O=c1[nH]c(SCc2ccccc2)nnc1-c1ccccc1,-0.14%
20,CC(C)(C)C(=O)Nc1c(Br)c(C2CC2)nn1-c1ccccc1,1.83%
21,COc1ccc(CC(=O)Nc2nc(-c3ccc(F)c(F)c3)cs2)cc1OC,-7.43%
22,Cc1nc2ccccc2nc1N/N=C/c1ccc(O)cc1O,5.03%
23,CC(=O)Cn1cnc2c(cnn2-c2ccccc2)c1=O,4.35%

row,Structure (SMILES),inhibition
1,Fc1ccc(/C=N/Nc2nc(-c3cccnc3)nc3ccccc23)cc1,-5.98%
2,COc1ccc(-c2nc(CS(=O)CC(=O)NCc3ccccc3)c(C)o2)cc1OC (stereo unspecified),0.72%
3,Oc1c(Cl)cc(Cl)c(Cl)c1Cc1c(O)c(Cl)cc(Cl)c1Cl,48% (active)
4,S=C(Nc1ccc2c(c1)OCO2)N1CCCC1,-2.94%
5,O=C(COc1ccccc1)Nc1nonc1NC(=O)COc1ccccc1,-1.87%
6,CC1C(=O)C(C)C(c2ccc(O)cc2)NC1c1ccc(O)cc1 (stereo unspecified),-5.96%
7,C/C=C/C(=O)Nc1ccc(N2CCN(c3ccc(C(F)(F)F)cn3)CC2)nc1,8.22%
8,C=CCn1c(=S)[nH]c2scc(-c3ccco3)c2c1=O,18.5% (active)
9,O=C(NC1CC1)c1ccc(-c2ccccc2)cc1,34.3% (active)
10,Cc1cc(C)cc(OCC(=O)NC(C)c2ccccc2)c1 (stereo unspecified),-2.91%
11,COc1ccc(Nc2ncc(C(=O)N3CCN(c4ccccc4OC)CC3)c3ccccc23)cc1,5.14%
12,O=C(CCn1c(SCC(=O)c2ccccc2)nc2ccccc2c1=O)NCc1ccc(F)cc1,27.5% (active)
13,O=C(OCC1O[C@@H](OC(=O)c2cc(O)c(O)c(O)c2)[C@@H](OC(=O)c2cc(O)c(O)c(O)c2)[C@@H](OC(=O)c2cc(O)c(O)c(O)c2)[C@@H]1OC(=O)c1cc(O)c(O)c(O)c1)c1cc(O)c(O)c(O)c1 (stereo partly specified),62.1% (active)
14,CCOC(=O)c1c(CC(C)C)csc1/N=C/C1=C(O)CCCC1=O,-3.29%
15,CCn1c(SCc2ccccc2)nc2c(c1=O)SCC2,5.08%
16,COC(=O)c1sc(=S)n(-c2ccc(Cl)cc2)c1C,0.66%
17,O=C(NC1CC1)c1cccc(Br)c1,-0.72%
18,CCC/C(C)=N\Nc1nc2c(c(=O)n(C)c(=O)n2C)n1C,0.84%
19,O=C(Cn1ncc2c3ccccc3n(Cc3ccccc3)c2c1=O)NCCCN1CCOCC1,-3.84%
20,O=C(CN1CCN(c2ccc(O)cc2)CC1)Nc1cc(S(=O)(=O)N2CCOCC2)ccc1Cl,1.19%
21,COc1ccc2nc(SCc3ccccc3)nc(C)c2c1,-2.64%
22,COc1ccc(C(=O)Nc2c(N)nc(SCC(=O)Nc3ccc(C(C)=O)cc3)[nH]c2=O)cc1,2.83%
23,CC(=O)Nc1cccc(Nc2nc(-c3cccs3)nc3ccccc23)c1,-19.2%

row,Structure (SMILES),inhibition
1,CC(C)N1CCC(N2CCN(Cc3cccnc3)CC2CCO)CC1 (stereo unspecified),1.03%
2,CC(=O)Nc1ccc(S(=O)(=O)Nc2nc(-c3ccc(C(C)(C)C)cc3)cs2)cc1,5.38%
3,C=C1C2C[C@H](O)C(C)(C)[C@@]2(O)[C@H](O)C[C@]23C[C@@](C)(O)[C@H](CC[C@H]12)[C@H]3O (stereo partly specified),-4.05%
4,COc1ccc(C2NC(=O)c3ccccc3N2)cc1 (stereo unspecified),-0.94%
5,O=C(CN1CCN(Cc2ccc(F)cc2Cl)C1=O)NCc1cccs1,2.32%
6,CC(Cc1cccs1)N(Cc1ccc(Cl)cc1)C(=O)c1ccncc1 (stereo unspecified),0.27%
7,CC(=O)Nc1nc(C)c(-c2csc(Nc3ccc(S(N)(=O)=O)cc3)n2)s1,-0.24%
8,CCOC(=O)c1sc(=NC(=O)/C=C/c2cccs2)n(C)c1C,-2.21%
9,COc1ccc(OCC(O)CN(C)C(=O)C(C)Oc2ccccc2)cc1 (stereo unspecified),3.54%
10,O=C(O)c1cccc(N2C(=O)Nc3ccccc3N2O)c1,0.58%
11,c1ccc(CSc2nnc(-c3ccco3)c(-c3ccco3)n2)cc1,19.7% (active)
12,COCCNC(=O)c1ccccc1NS(=O)(=O)c1ccc(C)c([N+](=O)[O-])c1,-2.57%
13,CC1=NN(C(N)=S)C(=O)C1N=Nc1cc(Cl)ccc1Cl (stereo unspecified),1.09%
14,Nc1ccc2nc3c(=O)[nH]c(=S)[nH]c3nc2c1,29.3% (active)
15,Cc1nn(-c2ccccc2)c2c1C(c1ccc(F)cc1)C(C#N)=C(N)O2 (stereo unspecified),4.31%
16,Cc1ccc(-c2nc3c(cnn3-c3ccccc3)c(=O)o2)cc1,22.6% (active)
17,COc1ccccc1NS(=O)(=O)c1ccc(C)c(C(=O)NCC(c2ccco2)N(C)C)c1 (stereo unspecified),-0.42%
18,COc1ccc(NC(=S)SC)cc1OC,2.25%
19,O=C(NNC(=O)c1cnccc1C(F)(F)F)c1ccc(Cl)cc1,-3.08%
20,O=C(N/N=C/c1cc(Cl)cc([N+](=O)[O-])c1O)C(O)(c1ccccc1)c1ccccc1,7.58%
21,Cc1ccc(C2C3=C(Nc4[nH]n(-c5ccccc5)c(=O)c42)c2ccccc2C3=O)cc1 (stereo unspecified),34.1% (active)
22,Cc1ccccc1OCCOc1ccc([N+](=O)[O-])cc1/C=N/n1cnnc1,-2.64%
23,CCCn1c(=O)c2c(C(F)(F)F)cc(-c3cccs3)nc2n(CCC)c1=O,7.34%

row,Structure (SMILES),inhibition
1,Cc1cccc(N=Nc2c(C)[nH]n(-c3ccccc3)c2=O)c1,4.19%
2,O=C(CCCN1C(=O)/C(=C/c2cccs2)SC1=S)Nc1ccc(O)cc1,-3.39%
3,Cc1ccc(-n2c(C)nnc2SCC(=O)NC2CC2)cc1,2.72%
4,COc1ccc(-c2csc(-c3cccs3)n2)cc1OC,3.25%
5,Cc1nn(Cc2ccccc2)c2c1C(c1ccccc1)C(C#N)=C(N)O2 (stereo unspecified),4.14%
6,COc1ccccc1C1=Nc2cccc3cccc(c23)N1,6.45%
7,Cc1cc(C)c2c(Cn3ccnc3)cc(=O)oc2c1,-0.08%
8,O=C(CN(Cc1ccccc1)C(=O)CCC(=O)Nc1ccccn1)NCCc1ccccc1,0.27%
9,Cc1c(C(=O)N2CCCc3ccccc32)oc2ccccc12,0.38%
10,Brc1ccccc1C1Nc2cccc3cccc(c23)N1,11.3%
11,O=C1N[C@@H](Cc2ccccc2)C(=O)N2[C@@H]3N(S(=O)(=O)c4ccc(F)cc4)c4ccccc4[C@]3(Br)C[C@@H]12,2.06%
12,CC1(C)C2CCC1(C)C(OC(=O)c1ccc(O)cc1)C2 (stereo unspecified),-4.06%
13,COCCOC(=O)c1sc(=S)n(CCOC)c1N,30.9% (active)
14,O=C(CCCn1c(SCC(=O)c2ccccc2)nc2ccccc2c1=O)NCC1CCCO1 (stereo unspecified),-0.5%
15,CCOc1ccc(S(=O)(=O)Nc2nccs2)cc1,2.3%
16,O=C(Nc1ccc(-c2csc(Nc3cccc(C(F)(F)F)c3)n2)cc1)c1cccc(C(F)(F)F)c1,37.3% (active)
17,O=C(COC(=O)CCCNC(=O)c1ccc(Cl)cc1)Nc1cc(Cl)ccc1Cl,4.35%
18,Cn1cnnc1Sc1ccc(S(C)(=O)=O)cc1[N+](=O)[O-],0.49%
19,COc1ccc(N2CC(C(=O)NCCN3C(=O)S/C(=C\c4cccnc4)C3=O)CC2=O)c(OC)c1 (stereo unspecified),65.4% (active)
20,Cc1ccccc1NC(=O)CSC1=NCCN1,-0.3%
21,CC1CC(C)CN(S(=O)(=O)c2cccc(C(=O)N3C(=O)c4cccc(N)c4C3=O)c2)C1 (stereo unspecified),-1.13%
22,CC(C)(C)C(=O)OCc1nc(-c2ccc(O)c(O)c2)cs1,-1.7%
